Assay [1] addresses Mast/stem cell growth factor receptor Kit (Homo sapiens) (UniProt P10721). To be noted: at 1 µM.
For assay [2], the system named is Mast/stem cell growth factor receptor Kit (Homo sapiens), P10721 [D816V]. To be noted: at 0.1 µM.
Assay [3] shares this test system. To be noted: at 1 µM.
Assay [4] deals with Mast/stem cell growth factor receptor Kit (Homo sapiens), P10721 [T670I]. To be noted: at 0.1 µM.
For assay [5] the test system is unchanged. Conditions: at 1 µM.
For assay [6], the system named is Mast/stem cell growth factor receptor Kit (Homo sapiens), P10721 [V560G]. To be noted: at 0.1 µM.
Mast/stem cell growth factor receptor Kit (Homo sapiens), P10721 [V560G], sequence (P10721 whole entry V560G): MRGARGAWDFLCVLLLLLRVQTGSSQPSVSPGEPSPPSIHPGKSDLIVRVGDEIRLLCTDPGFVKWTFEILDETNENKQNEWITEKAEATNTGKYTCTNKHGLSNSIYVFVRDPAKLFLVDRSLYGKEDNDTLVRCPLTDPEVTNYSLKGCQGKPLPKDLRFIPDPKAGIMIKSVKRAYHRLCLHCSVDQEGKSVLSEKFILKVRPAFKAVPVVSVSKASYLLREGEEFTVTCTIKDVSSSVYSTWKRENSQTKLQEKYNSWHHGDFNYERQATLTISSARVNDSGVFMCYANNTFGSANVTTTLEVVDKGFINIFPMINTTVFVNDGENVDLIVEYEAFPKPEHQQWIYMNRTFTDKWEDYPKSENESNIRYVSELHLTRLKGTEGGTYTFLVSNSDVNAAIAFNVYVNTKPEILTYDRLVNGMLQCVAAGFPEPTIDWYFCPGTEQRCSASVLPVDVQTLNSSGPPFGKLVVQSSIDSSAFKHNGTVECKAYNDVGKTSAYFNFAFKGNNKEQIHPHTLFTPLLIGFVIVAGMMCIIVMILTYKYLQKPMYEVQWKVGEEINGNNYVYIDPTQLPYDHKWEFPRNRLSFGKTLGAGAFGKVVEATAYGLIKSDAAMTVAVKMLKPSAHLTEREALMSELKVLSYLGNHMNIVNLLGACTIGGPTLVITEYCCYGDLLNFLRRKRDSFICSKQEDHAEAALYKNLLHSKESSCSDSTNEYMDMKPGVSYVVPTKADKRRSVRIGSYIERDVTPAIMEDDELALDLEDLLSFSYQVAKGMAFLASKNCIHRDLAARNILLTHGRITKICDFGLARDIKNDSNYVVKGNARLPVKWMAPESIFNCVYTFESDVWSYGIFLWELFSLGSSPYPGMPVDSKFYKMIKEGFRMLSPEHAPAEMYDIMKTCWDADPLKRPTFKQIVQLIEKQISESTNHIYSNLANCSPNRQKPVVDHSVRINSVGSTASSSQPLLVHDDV
Assay [7] has the same test system. Conditions: at 1 µM.
Assay [8] deals with Tyrosine-protein kinase Lck (Homo sapiens) (UniProt P06239). Conditions: at 0.1 µM.
Tyrosine-protein kinase Lck (Homo sapiens), sequence (P06239 2-509 limits assumed): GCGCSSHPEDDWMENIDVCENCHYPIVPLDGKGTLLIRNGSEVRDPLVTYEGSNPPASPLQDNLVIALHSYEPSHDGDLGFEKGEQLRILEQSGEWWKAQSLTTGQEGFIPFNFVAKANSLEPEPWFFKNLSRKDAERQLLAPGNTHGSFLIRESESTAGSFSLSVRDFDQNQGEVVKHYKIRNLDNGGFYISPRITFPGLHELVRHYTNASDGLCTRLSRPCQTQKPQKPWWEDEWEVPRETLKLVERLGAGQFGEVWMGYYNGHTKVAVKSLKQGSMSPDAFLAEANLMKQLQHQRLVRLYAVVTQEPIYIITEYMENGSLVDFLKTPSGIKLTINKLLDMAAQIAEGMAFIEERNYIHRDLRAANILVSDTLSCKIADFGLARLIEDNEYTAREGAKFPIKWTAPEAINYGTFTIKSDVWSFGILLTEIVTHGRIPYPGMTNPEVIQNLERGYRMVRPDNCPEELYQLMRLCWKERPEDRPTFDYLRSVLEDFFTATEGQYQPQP
The target is the same in assay [9]. Conditions: at 1 µM.
Assay [10] concerns the target Leukocyte tyrosine kinase receptor (Homo sapiens) (UniProt P29376). To be noted: at 0.1 µM.
Assay [11] shares this target. To be noted: at 1 µM.
In assay [12] the target is Tyrosine-protein kinase Lyn (Homo sapiens) (UniProt P07948). To be noted: at 0.1 µM.
Tyrosine-protein kinase Lyn (Homo sapiens), sequence (P07948 2-512 limits assumed): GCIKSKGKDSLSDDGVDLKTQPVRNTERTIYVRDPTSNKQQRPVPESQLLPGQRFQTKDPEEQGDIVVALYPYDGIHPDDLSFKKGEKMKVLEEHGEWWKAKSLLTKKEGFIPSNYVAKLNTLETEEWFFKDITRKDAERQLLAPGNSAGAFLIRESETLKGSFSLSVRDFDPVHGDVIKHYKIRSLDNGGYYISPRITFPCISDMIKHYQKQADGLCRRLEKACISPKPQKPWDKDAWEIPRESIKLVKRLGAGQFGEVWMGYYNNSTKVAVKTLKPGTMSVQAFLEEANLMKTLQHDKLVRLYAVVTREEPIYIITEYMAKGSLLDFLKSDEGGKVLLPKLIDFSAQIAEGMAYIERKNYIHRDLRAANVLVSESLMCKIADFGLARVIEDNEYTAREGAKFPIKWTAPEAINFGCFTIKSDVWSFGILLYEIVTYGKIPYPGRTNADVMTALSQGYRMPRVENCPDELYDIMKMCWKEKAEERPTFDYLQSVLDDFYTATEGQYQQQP
For assay [13] the target is unchanged. Conditions: at 1 µM.
The target is the same in assay [14]. To be noted: at 0.1 µM. This is another data set of the same source.
Assay [15] shares this target. To be noted: at 1 µM. This is another data set of the same source.
Assay [16] has as its target T1, Tyrosine-protein kinase Mer (Homo sapiens) (UniProt Q12866).
T1 sequence (whole entry): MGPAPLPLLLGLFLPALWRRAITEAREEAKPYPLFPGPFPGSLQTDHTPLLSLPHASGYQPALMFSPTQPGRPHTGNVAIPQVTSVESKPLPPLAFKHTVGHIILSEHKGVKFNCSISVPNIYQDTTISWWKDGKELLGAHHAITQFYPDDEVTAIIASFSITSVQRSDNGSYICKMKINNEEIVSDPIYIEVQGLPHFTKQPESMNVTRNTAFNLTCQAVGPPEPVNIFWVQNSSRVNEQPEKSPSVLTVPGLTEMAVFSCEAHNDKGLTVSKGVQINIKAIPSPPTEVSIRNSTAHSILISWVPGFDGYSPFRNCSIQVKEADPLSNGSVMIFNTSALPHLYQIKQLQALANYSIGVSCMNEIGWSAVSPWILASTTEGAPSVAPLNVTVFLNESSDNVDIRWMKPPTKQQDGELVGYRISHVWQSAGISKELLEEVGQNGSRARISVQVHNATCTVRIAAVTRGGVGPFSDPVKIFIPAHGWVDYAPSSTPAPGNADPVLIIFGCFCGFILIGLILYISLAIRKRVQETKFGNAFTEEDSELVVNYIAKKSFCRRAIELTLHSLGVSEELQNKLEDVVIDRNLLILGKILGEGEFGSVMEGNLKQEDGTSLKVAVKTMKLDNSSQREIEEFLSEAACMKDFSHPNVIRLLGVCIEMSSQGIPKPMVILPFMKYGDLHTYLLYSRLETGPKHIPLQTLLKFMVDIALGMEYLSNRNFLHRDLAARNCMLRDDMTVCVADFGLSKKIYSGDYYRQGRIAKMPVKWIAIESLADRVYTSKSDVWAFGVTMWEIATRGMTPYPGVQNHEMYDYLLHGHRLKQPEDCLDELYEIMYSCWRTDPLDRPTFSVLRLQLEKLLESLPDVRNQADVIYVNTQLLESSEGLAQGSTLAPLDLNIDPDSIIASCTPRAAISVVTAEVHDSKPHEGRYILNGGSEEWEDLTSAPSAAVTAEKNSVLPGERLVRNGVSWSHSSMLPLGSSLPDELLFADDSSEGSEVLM
To be noted: at 0.1 µM.

The target of assay [17] is T1, Tyrosine-protein kinase Mer (Homo sapiens). Conditions: at 1 µM.
In assay [18] the target is Hepatocyte growth factor receptor (Homo sapiens) (UniProt P08581). To be noted: at 0.1 µM.
Hepatocyte growth factor receptor (Homo sapiens), sequence (P08581 whole entry): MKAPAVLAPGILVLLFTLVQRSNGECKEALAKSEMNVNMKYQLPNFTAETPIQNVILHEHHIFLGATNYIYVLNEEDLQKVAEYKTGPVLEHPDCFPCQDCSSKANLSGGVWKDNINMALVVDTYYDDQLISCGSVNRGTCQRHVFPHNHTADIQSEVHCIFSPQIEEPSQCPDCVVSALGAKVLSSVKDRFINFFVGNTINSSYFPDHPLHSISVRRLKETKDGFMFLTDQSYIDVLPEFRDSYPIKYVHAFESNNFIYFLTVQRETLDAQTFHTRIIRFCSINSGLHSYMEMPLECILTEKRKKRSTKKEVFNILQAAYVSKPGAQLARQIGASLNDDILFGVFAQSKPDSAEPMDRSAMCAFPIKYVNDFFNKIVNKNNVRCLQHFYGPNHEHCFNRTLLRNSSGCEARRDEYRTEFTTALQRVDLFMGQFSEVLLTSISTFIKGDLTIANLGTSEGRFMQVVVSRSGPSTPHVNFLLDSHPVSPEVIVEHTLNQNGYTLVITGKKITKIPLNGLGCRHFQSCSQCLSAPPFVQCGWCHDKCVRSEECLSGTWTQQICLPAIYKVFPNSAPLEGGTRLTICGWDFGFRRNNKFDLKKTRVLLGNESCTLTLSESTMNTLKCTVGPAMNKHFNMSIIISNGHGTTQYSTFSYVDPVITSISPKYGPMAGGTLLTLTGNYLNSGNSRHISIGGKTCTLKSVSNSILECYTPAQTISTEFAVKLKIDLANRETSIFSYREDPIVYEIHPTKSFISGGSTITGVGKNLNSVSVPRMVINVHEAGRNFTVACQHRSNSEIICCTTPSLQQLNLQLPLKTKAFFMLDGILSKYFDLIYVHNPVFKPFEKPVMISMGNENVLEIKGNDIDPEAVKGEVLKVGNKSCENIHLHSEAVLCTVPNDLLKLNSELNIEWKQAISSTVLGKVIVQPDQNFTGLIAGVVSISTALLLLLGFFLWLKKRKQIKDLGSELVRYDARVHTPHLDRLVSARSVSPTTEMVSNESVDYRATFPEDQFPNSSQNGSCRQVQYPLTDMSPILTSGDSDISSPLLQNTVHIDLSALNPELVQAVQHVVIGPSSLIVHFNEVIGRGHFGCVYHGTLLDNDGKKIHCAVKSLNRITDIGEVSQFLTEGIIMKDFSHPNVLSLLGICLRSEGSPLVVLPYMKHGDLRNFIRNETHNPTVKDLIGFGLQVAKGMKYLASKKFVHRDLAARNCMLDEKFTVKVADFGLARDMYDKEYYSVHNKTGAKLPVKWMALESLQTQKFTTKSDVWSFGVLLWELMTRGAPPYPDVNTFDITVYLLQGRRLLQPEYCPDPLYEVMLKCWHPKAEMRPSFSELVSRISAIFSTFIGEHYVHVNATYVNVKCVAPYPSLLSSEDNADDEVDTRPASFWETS
Assay [19] shares this target. To be noted: at 1 µM.
In assay [20] the target is T2, Muscle, skeletal receptor tyrosine-protein kinase (Homo sapiens) (UniProt O15146).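 Also: values are mean inhibition of MuSK from the GSK PKIS kinase screening panel.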
T2 sequence (whole entry): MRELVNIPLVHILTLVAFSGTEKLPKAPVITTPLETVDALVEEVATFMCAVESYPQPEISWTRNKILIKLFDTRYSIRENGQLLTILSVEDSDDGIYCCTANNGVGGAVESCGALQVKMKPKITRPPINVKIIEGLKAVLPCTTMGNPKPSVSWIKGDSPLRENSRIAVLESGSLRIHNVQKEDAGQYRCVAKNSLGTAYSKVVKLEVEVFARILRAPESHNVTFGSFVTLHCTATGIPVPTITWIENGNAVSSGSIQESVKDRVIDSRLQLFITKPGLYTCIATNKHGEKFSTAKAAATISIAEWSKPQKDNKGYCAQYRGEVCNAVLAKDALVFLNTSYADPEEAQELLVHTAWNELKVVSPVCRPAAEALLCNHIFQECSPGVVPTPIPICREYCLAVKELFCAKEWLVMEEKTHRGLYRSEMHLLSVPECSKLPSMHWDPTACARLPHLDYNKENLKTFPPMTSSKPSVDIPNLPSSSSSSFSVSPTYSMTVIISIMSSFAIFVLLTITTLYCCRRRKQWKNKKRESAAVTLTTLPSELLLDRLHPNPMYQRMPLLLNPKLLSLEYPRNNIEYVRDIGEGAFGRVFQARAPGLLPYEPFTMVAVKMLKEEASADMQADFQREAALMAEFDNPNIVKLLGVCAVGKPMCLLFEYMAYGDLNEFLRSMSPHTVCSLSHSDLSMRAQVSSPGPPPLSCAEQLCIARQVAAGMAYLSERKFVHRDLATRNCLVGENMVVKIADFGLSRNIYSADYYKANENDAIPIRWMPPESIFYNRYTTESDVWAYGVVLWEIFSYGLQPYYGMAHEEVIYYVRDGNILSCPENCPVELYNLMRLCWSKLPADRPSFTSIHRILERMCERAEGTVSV
Conditions: at 0.1 µM.

Structures are written as SMILES.

Mast/stem cell growth factor receptor Kit (Homo sapiens), P10721 [T670I], sequence (P10721 whole entry T670I): as the sequence (P10721 whole entry V560G) above, with G560V, T670I counted along it
Leukocyte tyrosine kinase receptor (Homo sapiens), sequence (P29376 whole entry): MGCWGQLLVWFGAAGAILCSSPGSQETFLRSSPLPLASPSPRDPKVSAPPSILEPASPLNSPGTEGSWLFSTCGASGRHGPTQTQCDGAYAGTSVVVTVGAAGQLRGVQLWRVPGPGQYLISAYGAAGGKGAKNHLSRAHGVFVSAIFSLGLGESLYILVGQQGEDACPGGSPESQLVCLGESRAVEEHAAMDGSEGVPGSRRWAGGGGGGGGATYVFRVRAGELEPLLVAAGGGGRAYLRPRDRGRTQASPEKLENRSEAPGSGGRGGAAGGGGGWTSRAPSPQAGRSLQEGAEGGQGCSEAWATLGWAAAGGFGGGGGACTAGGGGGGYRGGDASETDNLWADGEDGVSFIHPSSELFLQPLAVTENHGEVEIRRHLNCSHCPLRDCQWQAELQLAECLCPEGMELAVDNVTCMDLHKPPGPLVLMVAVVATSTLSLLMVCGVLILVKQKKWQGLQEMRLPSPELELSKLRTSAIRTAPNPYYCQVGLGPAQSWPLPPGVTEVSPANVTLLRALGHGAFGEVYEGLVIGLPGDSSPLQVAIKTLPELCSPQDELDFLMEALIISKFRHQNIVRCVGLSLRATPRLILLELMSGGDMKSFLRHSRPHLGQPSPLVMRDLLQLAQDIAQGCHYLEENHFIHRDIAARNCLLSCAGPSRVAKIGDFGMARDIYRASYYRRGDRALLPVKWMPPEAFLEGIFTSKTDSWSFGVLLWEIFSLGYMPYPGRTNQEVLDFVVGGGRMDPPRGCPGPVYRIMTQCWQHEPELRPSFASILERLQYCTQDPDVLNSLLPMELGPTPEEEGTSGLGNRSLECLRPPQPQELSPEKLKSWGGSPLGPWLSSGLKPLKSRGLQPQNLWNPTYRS
Mast/stem cell growth factor receptor Kit (Homo sapiens), sequence (P10721 whole entry): as the sequence (P10721 whole entry V560G) above, with G560V counted along it
Mast/stem cell growth factor receptor Kit (Homo sapiens), P10721 [D816V], sequence (P10721 whole entry D816V): as the sequence (P10721 whole entry V560G) above, with G560V, D816V counted along it

With `CN1CCC(n2cnc(-c3ccc(F)cc3)c2-c2ccnc(NCCO)n2)CC1`, the inhibition in assay [1] was 10.7%; in assay [2] it was 1.99%; in [3], 7.69%; in assay [4], 3.05%; in [5] it was 6.22%; in assay [6] it was -1.29%. For the same molecule, the inhibition in assay [7] is -0.38%; in [8] it was 2%; in assay [9] it was 1.46%; in [10], 4.62%; in assay [11], 5.36%; in [12], 5.64%. The inhibition amounted to 7.19% in [13]; 3.08% in assay [14]; 5.79% in [15]; 2.22% in [16]; 7.18% in [17]; 0.32% in assay [18]. For the same molecule, the inhibition in assay [19] worked out at 10.6%; in [20], 3.32%.
Take `CCCNc1cccc(-n2ncc3c(N/N=C/c4ccncc4)ncnc32)c1`: the inhibition in assay [1] was 23.7%; in assay [2], -0.57%; in assay [3], 9.89%; in [4] it was 1.36%; in [5], 5.45%; in assay [6], 7.17%. The inhibition in [7] came to 13.4%; in assay [8], 23.1%; in assay [9], 68.3%; in [10], 1.2%; in assay [11], 4.23%; in assay [12], 18%. Also, the inhibition in [13] was determined as 69.6%; in [14] it was 15.4%; in assay [15], 64.8%; in assay [16], 6.21%; in [17], 25.6%; in [18], 12.6%. In addition, the inhibition in assay [19] turned out to be 49%; in [20] it was 8.51%.
As for `Cc1cc(O)cc(C)c1/C=C/c1cncc(C(N)=O)c1`, the inhibition in assay [1] turned out to be 66.6%; in [2] it was 3.61%; in assay [3], 2.03%; in assay [4], 2.25%; in assay [5], 1.74%; in assay [6], 2.69%. Besides, the inhibition in assay [7] amounted to 22.9%; in [8], 8.78%; in assay [9] it was 44.1%; in assay [10], 2.14%; in assay [11] it was 3.91%; in assay [12], 14.8%. Besides, the inhibition in [13] came out at 61%; in assay [14], 10.4%; in assay [15], 57%; in assay [16], 1.5%; in assay [17] it was 2.49%; in assay [18], 0.96%. The inhibition in [19] is 6.76%; in assay [20], 3.77%.
Turning to `Cc1c2ccc(N(C)c3ccnc(Nc4cccc(S(N)(=O)=O)c4)n3)cc2nn1C`, the inhibition was found to be 98% in [1]; 2.85% in assay [2]; 5.89% in [3]; 22% in assay [4]; 81.1% in assay [5]; 69.9% in assay [6]. In addition, the inhibition amounted to 80.3% in [7]; 20.3% in assay [8]; 66.6% in assay [9]; 4.98% in assay [10]; 24.1% in assay [11]; 41.3% in assay [12]. Besides, the inhibition turned out to be 83.6% in assay [13]; 36.3% in assay [14]; 80.7% in assay [15]; 17.7% in assay [16]; 61.9% in assay [17]; 10.6% in assay [18]. The results for the inhibition in assay [19] and in assay [20] were 28.1% and 2.38%, respectively.
For the molecule `Fc1cccc(COc2ccc(Nc3ncncc3C#Cc3ccccc3)cc2Cl)c1`, the inhibition in assay [1] is 7.97%; in [2], 9.06%; in [3] it was 7.92%; in [4] it was 3.83%; in assay [5] it was 6.38%; in [6] it was -1.39%. Moreover, the inhibition in assay [7] is -0.04%; in assay [8], 1.72%; in assay [9], 2%; in [10] it was 4.37%; in assay [11], 4.63%; in [12], 6.26%. The inhibition in assay [13] came to 7.71%; in assay [14], 2.8%; in assay [15], 7.49%; in [16] it was 0.06%; in [17] it was 2.67%; in assay [18], 8.24%. Also, the inhibition amounted to 5.53% in assay [19] and 3.76% in assay [20].

As usually defined, the inhibition is the change of the read-out against control, counted positive when it falls.

The record behind these values is ChEMBL document CHEMBL1961873, “Compounds: GSK PKIS; Assays: Nanosyn kinase panel” (2012).
